The target in one test is Furin (Homo sapiens) (UniProt P09958). The experiment in a line: Furin counterscreen qHTS for Zika virus inhibitors (AID 1347149). Note: nearly all actives have a fitted effect of over 70% in size. Note: potency is the fitted concentration of half-maximal effect. The method, boiled down: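 Counterscreen measures cleavage of 2 microM BOC-RVRR-AMC, below its ~15 microM Km, by 5 nM full-length human furin at pH 7.0 after a 15-min compound preincubation. Inhibition derives from the 15-min fluorescence increase at 37C.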
(A counterscreen serves to expose hits that act by an unwanted route or on another target.)

The nature of test [1]: Confirmatory screen GU Rhodamine qHTS for Zika virus inhibitors qHTS (AID 1347157). Note: nearly all actives have a fitted effect of over 70% in size. The method, boiled down:
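Percent inhibition derives from the 15-min fluorescence change (ex 480, em 540 nm), normalized to no-enzyme and no-inhibitor wells. Reactions contained 25 nM NS2B-NS3 complex and 1.5 microM substrate in 10 mM Tris-HCl pH 8.0.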

Test [2] in a line: Tertiary RLuc qRT-PCR qHTS assay for Zika virus inhibitors (AID 1347169). Note: top concentration of the series differs between compounds; nearly all actives have a fitted effect of over 55% in size. The method, boiled down: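 Vero cells (1,000/well) infected with recombinant ZIKV-RLuc (Cambodian) at MOI 1-2 after compound addition, 48-72 hrs at 37 degrees C. Live-cell Renilla luciferase substrate added; luminescence read after 1-1.5 hrs.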
Test [3] has as its system Zika virus NS2B-NS3 protease (linked construct). In words: 384 well plate NINDS Rhodamine confirmatory qHTS for Zika virus inhibitors (AID 1347164).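 Note: fluorescence from protease cleavage of Ac-LKRR-rhodamine 110 substrate; potency is the fitted concentration of half-maximal effect; nearly all actives have a fitted effect of over 65% in size.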 The method, boiled down: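 Linked NS2B-NS3 protease (final 5, 30 or 60 nM) preincubated ~15 minutes with compounds, then 10 microM Ac-LKRR-Rhodamine 110 added. Fluorescence (485/538 nm) read after 25 minutes at room temperature, normalized to no-enzyme and no-inhibitor controls.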
(In qHTS, concentration-response curves come from the screen itself.)

The nature of test [4]: ZIKV-mCherry secondary qHTS for Zika virus inhibitors (AID 1347158). Note: top concentration of the series differs between compounds. The method, boiled down: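 Read-out is percent infection: mCherry-positive Vero cells (nuclear-proximal intensity >450 RFU, 3 SD above negative controls) counted by high-content imaging of Hoechst-stained, PFA-fixed wells after 48-72 h with ZIKV-mCherry at MOI 1 and compound.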
Test [5] deals with Zika virus NS2B-NS3 protease (linked). The experiment in a line: 384 well plate NINDS AMC confirmatory qHTS for Zika virus inhibitors (AID 1347163). Note: potency is the fitted concentration of half-maximal effect; nearly all actives have a fitted effect of over 50% in size. Summed up: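 Enzyme (5, 30 or 60 nM final) first met test compounds for ~15 min. The AMC-tagged peptide Ac-VKTGKR-AMC followed at 30 microM. Fluorescence was then recorded at 25 min and scaled against no-enzyme and no-inhibitor wells.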

A short description of test [6]: Confirmation and Secondary Assay for Modulators of Hemoglobin Beta Chain Splicing at IVS2 654 locus (AID 910).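 Note: per-well total GFP intensity by laser scanning cytometry after 2-day treatment.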 The method, boiled down: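 HeLa cells stably carrying EGFP interrupted by mutant beta-globin IVS2-654 intron (CMV-driven) were treated with compound for 2 days at 37C; corrected splicing was scored as total peak GFP intensity per well (488 nm excitation, 500-520 nm emission).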

Test [7] is described as follows: Confirmation and Secondary Assay for Modulators of Hemoglobin Beta Chain Splicing at IVS2 705 locus (AID 930).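 Note: HeLa cells stably expressing the EGFP-705 splicing reporter; GFP fluorescence per well restored by corrected splicing of the IVS2-705 intron in EGFP; series mostly up to about 46 µM.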 The method, boiled down:
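Per-well GFP, captured at 1 x 8 µm resolution with 488 nm excitation, served as the read-out for HeLa EGFP-705 cells incubated 2 days with test compound versus DMSO.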

Test [8] deals with Ubiquitin carboxyl-terminal hydrolase 1 (Homo sapiens) (UniProt O94782). The experiment in a line: Inhibitors of USP1/UAF1: Pilot qHTS (AID 504865).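 Note: rhodamine fluorescence freed from ubiquitin-rhodamine substrate followed over time; top concentration of the series differs between compounds; nearly all actives have a fitted effect of over 35% in size.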 Summed up:
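USP1/UAF1 complex at 1 nM preincubated 15 min at room temperature with compound, then Ub-Rho substrate added at 150 nM final. Fluorescence (480/540 nm) read kinetically in 50 mM HEPES pH 7.8, 0.5 mM EDTA, 1 mM TCEP, 0.1 mg/ml BSA, 0.01% Tween-20.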

Unmarked numbers belong to inactive results. Inconclusive results are not listed. Calls of active or inactive are those of the source. Calls come from the whole dose curve; as a rule, active = well fitted curve in the direction sought with a large enough effect; inconclusive = small, poorly fitted or top-dose-only effect, or another doubt; inactive = no such curve, though single readings can be large; an effect the other way counts as inactive or inconclusive.

Furin (Homo sapiens), sequence (P09958 whole entry, looked up): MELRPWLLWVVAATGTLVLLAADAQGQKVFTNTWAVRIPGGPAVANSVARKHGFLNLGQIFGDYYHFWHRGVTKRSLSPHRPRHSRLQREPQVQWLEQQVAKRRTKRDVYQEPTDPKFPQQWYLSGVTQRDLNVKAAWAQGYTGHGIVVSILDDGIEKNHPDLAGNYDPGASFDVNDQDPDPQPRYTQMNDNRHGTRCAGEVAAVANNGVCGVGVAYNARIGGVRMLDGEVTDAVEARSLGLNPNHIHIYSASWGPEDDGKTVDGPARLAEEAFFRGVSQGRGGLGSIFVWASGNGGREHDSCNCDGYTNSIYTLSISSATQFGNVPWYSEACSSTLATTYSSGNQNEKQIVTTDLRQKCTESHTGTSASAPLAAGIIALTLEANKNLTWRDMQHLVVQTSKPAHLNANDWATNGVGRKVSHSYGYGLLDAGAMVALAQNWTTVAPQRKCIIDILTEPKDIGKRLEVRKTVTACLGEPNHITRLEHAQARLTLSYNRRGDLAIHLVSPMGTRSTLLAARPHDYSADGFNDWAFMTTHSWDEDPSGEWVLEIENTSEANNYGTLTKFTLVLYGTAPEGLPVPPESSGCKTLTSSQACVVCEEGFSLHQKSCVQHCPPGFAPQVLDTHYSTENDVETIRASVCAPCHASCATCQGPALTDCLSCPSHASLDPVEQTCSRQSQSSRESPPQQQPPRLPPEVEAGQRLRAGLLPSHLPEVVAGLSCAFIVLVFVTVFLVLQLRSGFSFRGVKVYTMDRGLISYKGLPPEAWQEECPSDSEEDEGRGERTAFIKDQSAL
Ubiquitin carboxyl-terminal hydrolase 1 (Homo sapiens), sequence (O94782 whole entry, looked up): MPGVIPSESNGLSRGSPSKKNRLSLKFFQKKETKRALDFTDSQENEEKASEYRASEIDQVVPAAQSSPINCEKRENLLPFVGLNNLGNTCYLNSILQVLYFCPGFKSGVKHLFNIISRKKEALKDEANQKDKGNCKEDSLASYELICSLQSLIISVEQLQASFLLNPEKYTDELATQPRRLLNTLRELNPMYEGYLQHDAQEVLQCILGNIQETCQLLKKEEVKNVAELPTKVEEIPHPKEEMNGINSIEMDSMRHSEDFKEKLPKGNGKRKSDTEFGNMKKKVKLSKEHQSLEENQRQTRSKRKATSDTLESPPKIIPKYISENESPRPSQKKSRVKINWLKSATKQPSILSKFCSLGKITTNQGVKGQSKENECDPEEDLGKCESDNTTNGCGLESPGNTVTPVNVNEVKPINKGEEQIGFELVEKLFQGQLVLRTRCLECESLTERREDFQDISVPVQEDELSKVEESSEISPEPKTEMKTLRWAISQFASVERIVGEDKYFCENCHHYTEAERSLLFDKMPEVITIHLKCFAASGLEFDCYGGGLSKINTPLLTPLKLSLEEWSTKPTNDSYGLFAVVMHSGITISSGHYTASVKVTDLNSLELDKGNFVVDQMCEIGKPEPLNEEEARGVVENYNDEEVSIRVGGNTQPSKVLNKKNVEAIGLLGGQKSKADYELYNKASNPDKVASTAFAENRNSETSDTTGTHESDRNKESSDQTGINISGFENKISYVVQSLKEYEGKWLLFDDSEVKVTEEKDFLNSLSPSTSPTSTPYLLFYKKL

As to `O=c1oc2ccc3ccccc3c2cc1-c1nnc(Nc2cccc(C(F)(F)F)c2)s1`, the Potency entry (with Furin (Homo sapiens); in [1]; in test [2]) was “inactive” throughout.
`O=C(O)COc1ccc(-c2nccc3c2C(=O)N(Cc2cccc(C(F)(F)F)c2)CC(COc2ccc4cnccc4c2)O3)cc1` (stereo unspecified): the Potency was 62.2 µM (active) in the test with Furin (Homo sapiens) and 35.5 µM (active) in test [3]. Moreover, the Potency result in test [2] is “inactive”.
Take `O=C(O)COc1ccc(-c2nccc3c2C(=O)N(Cc2cccc(C(F)(F)F)c2)CC(COc2ccccc2)O3)cc1` (stereo unspecified): the Potency entry (with Furin (Homo sapiens); in test [4]; in test [2]) was “inactive” each time. The Potency in [3] is 39.8 µM (active).
`COc1ccc(/C=C(\C#N)c2nc(-c3cc4c(ccc5ccccc54)oc3=O)cs2)cc1O`: the Potency entry (in the test with Furin (Homo sapiens); in test [4]) was “inactive” throughout.
For `COc1ccc(NS(=O)(=O)c2ccc(NS(=O)(=O)c3ccc4c(c3)OCCO4)cc2)cc1`, in the test with Furin (Homo sapiens), the Potency result was “inactive”. In addition, the values for the Potency in [5] and in test [3] were 355 µM (active) and 141 µM (active), respectively.
Regarding `Cc1cccc(C)c1-n1c(SCC(=O)Nc2ccc(C(=O)O)cc2)nnc1-c1cccc([S+](=O)([O-])N2CCCC2)c1`, the Potency result (in the test with Furin (Homo sapiens); in test [4]; in test [2]) was “inactive” throughout. Besides, the Potency in [5] was 70.8 µM (active); in test [3], 89.1 µM (active).
In the case of `NC(Cc1cc(I)c(Oc2ccc(O)c(I)c2)c(I)c1)C(=O)O` (stereo unspecified), the outcome in test [6] and in test [7] was inactive. The Potency result (in test [8]; in the test with Furin (Homo sapiens); in test [1]; in [2]) was “inactive” throughout.

For the origin of these results see PubChem BioAssay (NCATS).
